{
  "source": "PubChem BioAssay AID1259336",
  "about": "(Sattelle Laboratory, UCL Respiratory, Division of Medicine, …, 2017)",
  "note": "Unmarked numbers belong to inactive results. Calls of active or inactive are those of the source. Cut-off read from the data, not from the text of the source: active = log2 fold change growth below about -1.8; inactive = the rest.",
  "data": [
    {"assay": "anthelmintic activity against nematode growth – whole organism, log2 fold change (AID 1259336);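 note: growth scored by imaging after five days at 20 °C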", "conditions": "C. elegans growth, anthelmintic screen; active compounds read low", "values": [
      {"smiles": "CS(=O)(=O)Cc1nc2ccccc2oc1=O", "log2 fold change growth": -0.133},
      {"smiles": "CCc1nc2ccccc2n1C[C@H](O)COc1cc(C)ccc1Cl", "log2 fold change growth": 0.0644},
      {"smiles": "FC(F)(F)c1ccc(N(c2cccnc2)C2CCN(c3ccc(C(F)(F)F)cn3)CC2)cc1", "log2 fold change growth": -0.44},
      {"smiles": "Cc1cc(C)nc(-n2nc(C)cc2Nc2ccccc2)n1", "log2 fold change growth": 0.0497},
      {"smiles": "CC(C)(C)CN1C(=O)C(c2ccccc2)(c2ccccc2)N=C1N", "log2 fold change growth": "-5.48 (active)"},
      {"smiles": "CCCc1ccc(S(=O)(=O)Nc2ccc(CN3CCN(CC4CC4)CC3)cc2)cc1", "log2 fold change growth": 0.319},
      {"smiles": "O=C(Nc1cccnc1)c1c(O)c2cccc3c2n(c1=O)CC3", "log2 fold change growth": "-4.81 (active)"},
      {"smiles": "CCOc1ccccc1N[C@@H](C)C(=O)Nc1cc(C(F)(F)F)ccc1N1CCOCC1", "log2 fold change growth": -1.5},
      {"smiles": "CC(C)(CN)c1nc(-c2ccc(Cl)c(O)c2)c(-c2ccnc(N)n2)[nH]1", "log2 fold change growth": -0.414},
      {"smiles": "CC1=Nc2ccc(Cl)cc2[C@H](c2ccccc2)N1CCNC(=O)CN(C)C", "log2 fold change growth": 0.44},
      {"smiles": "COc1ccc(-c2nn(C(C)C)c3ncnc(N)c23)cc1OC", "log2 fold change growth": 0.278},
      {"smiles": "OC[C@H]1O[C@@H](n2c3ccc(Cl)cc3c3c(-c4cc5ccccc5o4)ncnc32)C(O)[C@H]1O", "note": "(stereo partly drawn)", "log2 fold change growth": -0.877},
      {"smiles": "CC(C)(C)c1ccc(N[C@@H]2CCCC[C@H]2NC(=O)c2ccco2)cc1", "log2 fold change growth": 0.519},
      {"smiles": "Cc1cc(OCC(=O)Nc2ccc(C(C)C)cc2)n(C)c(=O)c1C#N", "log2 fold change growth": 0.363},
      {"smiles": "COc1cccc(-c2nc3c(N4CCCC4)cccc3n2C[C@H]2CCCN2)n1", "log2 fold change growth": 0.434},
      {"smiles": "Cc1[nH]n2c(=O)c3c(nc2c1-c1ccc(F)cc1)CCCC3", "log2 fold change growth": -0.19},
      {"smiles": "O=C(Nc1ccccc1-c1nc2c(C(=O)O)cccc2o1)c1ccccc1", "log2 fold change growth": -0.0236},
      {"smiles": "Cc1noc(C)c1C(=O)N1CCC[C@H](c2[nH]c3c(C)cccc3c2-c2ccncc2)C1", "log2 fold change growth": -0.149},
      {"smiles": "CCc1ccc(S(=O)(=O)Nc2cc(CN3CCN(CCC(C)C)CC3)ccc2C)cc1", "log2 fold change growth": 0.554},
      {"smiles": "COc1nc2ccc(Br)cc2cc1[C@@H](c1ccccc1)[C@@](O)(CCN(C)C)c1cccc2ccccc12", "log2 fold change growth": 0.248},
      {"smiles": "O=C(Nc1ccnc(-c2cccnc2)n1)c1cc(C(F)(F)F)cc(C(F)(F)F)c1", "log2 fold change growth": 0.327},
      {"smiles": "NC(N)=Nc1ccc(-c2ccc(-c3ccc(N=C(N)N)cc3Cl)o2)c(Cl)c1", "log2 fold change growth": 0.171},
      {"smiles": "c1coc(CNc2nc(N3CCCCC3)nc3ccccc23)c1", "log2 fold change growth": -0.141},
      {"smiles": "CC(C)(C)OC(=O)N1CCN(c2nccc(-c3ccc(-c4ccc(Cl)cc4)s3)n2)CC1", "log2 fold change growth": 0.151},
      {"smiles": "O=C(CN1CCOCC1)Nc1ccc2ncnc(Nc3ccc(OCc4cccc(F)c4)c(Cl)c3)c2c1", "log2 fold change growth": -0.76},
      {"smiles": "CC(C)(C)c1cc(C(=O)Nc2cccnc2)cc(C(=O)Nc2cccnc2)c1", "log2 fold change growth": 0.00293},
      {"smiles": "CCS(=O)(=O)N(Cc1ccco1)Cc1cc2ccc(C)cc2[nH]c1=O", "log2 fold change growth": 0.443},
      {"smiles": "COC(=O)c1cccc2oc(-c3cccc(OC)c3NC(=O)c3cc(-c4ccccc4)on3)nc12", "log2 fold change growth": -0.13},
      {"smiles": "COc1cccn2c(C(=O)N3CCCCC3)c(C(F)(F)F)nc12", "log2 fold change growth": 0.258},
      {"smiles": "CC(C)(C)c1cc(C(=O)N2CCN(c3nccnc3C#N)CC2)n(Cc2ccccc2)n1", "log2 fold change growth": -0.0659},
      {"smiles": "Cc1cc(Nc2ccc(C(F)(F)F)cc2)n2ccnc2n1", "log2 fold change growth": 0.0805},
      {"smiles": "COc1ccc(-c2onc(C(F)(F)F)c2-c2ccc(Cl)cc2)c(O)c1", "log2 fold change growth": 0.102},
      {"smiles": "O=C(Nc1ccc(C(F)(F)F)c(C(F)(F)F)c1)c1cc(Cl)ccc1O", "log2 fold change growth": 0.513},
      {"smiles": "Nc1ncnc2c1ncn2[C@@H]1O[C@H](COS(=O)(=O)NC(=O)c2ccccc2O)[C@@H](O)[C@H]1O", "log2 fold change growth": 0.353},
      {"smiles": "Cc1[nH]c2cc(F)cc(F)c2c(=O)c1-c1ccc(Oc2ccc(OC(F)(F)F)cc2)cc1", "log2 fold change growth": -0.247},
      {"smiles": "CCN(CC)C(=O)N1CCN(C)CC1", "log2 fold change growth": 0.355},
      {"smiles": "CC(C)(C)n1nc(Cc2ccc(F)c(Cl)c2)c2c(N)ncnc21", "log2 fold change growth": -1.01},
      {"smiles": "CC(C)n1nc(-c2cc3c(Cl)cccc3[nH]2)c2c(N)ncnc21", "log2 fold change growth": "-2.56 (active)"}
    ]}
  ]
}
